Records with an inconclusive call do not appear. Calls of active or inactive are those of the source. How the source made its calls: active means hit-call score of the fitted dose curve at least 0.9, where 1 is the maximum; inconclusive means response in the unintended direction; inactive means score below 0.9.

Experiment [1] addresses Mitogen-activated protein kinase 3 (Homo sapiens) (UniProt P27361). The experiment can be described thus: NVS_ENZ_hMAPK3: NovaScreen (NVS) Enzymatic Assay for human Mitogen-Activated Protein Kinase 3 (MAPK 3) (AID 2283177). Put shortly: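 Cell-free enzymatic assay with recombinant protein and specific substrate; fluorescence and electrophoretic mobility shift read-out 1 h after dosing. Primary screen duplicate at 25 uM; actives then run in concentration-response up to 50 uM, loss of signal versus DMSO.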

The target of experiment [2] is human Phosphodiesterase 4A1 (PDE4A1), PDE4A (gene 5141) (UniProt P27815). The experiment can be described thus: NVS_ENZ_hPDE4A1: NovaScreen (NVS) Enzymatic Assay for human Phosphodiesterase 4A1 (PDE4A1) (AID 2283191). The method, boiled down: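 Cell-free recombinant human PDE4A1 with fluorescent substrate; product separated by electrophoretic mobility shift, 1 h. Screened at 25 uM, then up to 50 uM in concentration-response; loss of signal fitted against DMSO.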
Chain of human Phosphodiesterase 4A1 (PDE4A1), PDE4A (gene 5141) (P27815 whole entry, looked up): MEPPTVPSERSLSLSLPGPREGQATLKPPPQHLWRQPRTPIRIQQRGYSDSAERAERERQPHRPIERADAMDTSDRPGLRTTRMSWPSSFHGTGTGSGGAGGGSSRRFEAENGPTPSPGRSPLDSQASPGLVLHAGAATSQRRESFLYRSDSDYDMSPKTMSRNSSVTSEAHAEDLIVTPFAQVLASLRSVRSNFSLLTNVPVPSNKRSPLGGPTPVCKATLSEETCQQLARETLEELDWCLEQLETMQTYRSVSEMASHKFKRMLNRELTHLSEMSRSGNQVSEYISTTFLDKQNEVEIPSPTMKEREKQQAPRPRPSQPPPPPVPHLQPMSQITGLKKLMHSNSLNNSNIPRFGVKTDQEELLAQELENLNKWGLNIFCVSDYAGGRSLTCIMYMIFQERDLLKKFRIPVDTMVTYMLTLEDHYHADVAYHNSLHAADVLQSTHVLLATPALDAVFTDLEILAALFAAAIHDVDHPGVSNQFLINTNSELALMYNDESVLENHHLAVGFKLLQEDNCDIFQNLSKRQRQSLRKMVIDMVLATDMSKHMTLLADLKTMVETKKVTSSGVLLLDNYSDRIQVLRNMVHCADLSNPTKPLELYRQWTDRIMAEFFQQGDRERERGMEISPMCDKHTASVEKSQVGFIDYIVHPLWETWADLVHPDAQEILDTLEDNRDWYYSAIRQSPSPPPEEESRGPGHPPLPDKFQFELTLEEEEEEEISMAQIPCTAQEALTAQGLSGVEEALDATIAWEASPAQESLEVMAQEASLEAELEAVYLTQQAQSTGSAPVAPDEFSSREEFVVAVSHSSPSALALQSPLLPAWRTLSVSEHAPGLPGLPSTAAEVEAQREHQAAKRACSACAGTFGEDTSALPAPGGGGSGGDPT

The target in experiment [3] is human Matrix Metalloproteinase-7 (MMP7), MMP7 (gene 4316) (UniProt P09237). In words: NVS_ENZ_hMMP7: NovaScreen (NVS) Enzymatic Assay for human Matrix Metalloproteinase-7 (MMP7) (AID 2283183). The method, boiled down: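 Cell-free fluorescence enzymatic assay read 1 h after compound addition, activity loss analyzed against DMSO. Primary duplicate testing at 25 uM; compounds meeting threshold rerun in singleton concentration-response up to 50 uM.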
Chain of human Matrix Metalloproteinase-7 (MMP7), MMP7 (gene 4316) (P09237 whole entry, looked up): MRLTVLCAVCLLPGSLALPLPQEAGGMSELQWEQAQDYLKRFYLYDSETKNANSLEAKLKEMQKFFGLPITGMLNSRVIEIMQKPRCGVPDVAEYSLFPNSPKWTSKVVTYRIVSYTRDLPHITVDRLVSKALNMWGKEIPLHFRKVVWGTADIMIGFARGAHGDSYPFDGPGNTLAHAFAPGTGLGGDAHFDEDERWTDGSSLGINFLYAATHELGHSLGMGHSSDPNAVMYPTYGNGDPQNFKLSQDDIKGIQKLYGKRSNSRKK

In experiment [4] the target is human Mitogen-Activated Protein Kinase 1 (MAPK 1), MAPK1 (gene 5594) (UniProt P28482). The experiment can be described thus: NVS_ENZ_hMAPK1: NovaScreen (NVS) Enzymatic Assay for human Mitogen-Activated Protein Kinase 1 (MAPK 1) (AID 2283175). The method, boiled down: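 Cell-free recombinant human MAPK1 enzymatic assay, fluorescence/electrophoretic mobility shift read at 1 h; loss of signal vs DMSO. Primary screen in duplicate at 25 uM; actives (e.g. ≥30% inhibition) run as concentration-response up to 50 uM.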
Chain of human Mitogen-Activated Protein Kinase 1 (MAPK 1), MAPK1 (gene 5594) (P28482 whole entry, looked up): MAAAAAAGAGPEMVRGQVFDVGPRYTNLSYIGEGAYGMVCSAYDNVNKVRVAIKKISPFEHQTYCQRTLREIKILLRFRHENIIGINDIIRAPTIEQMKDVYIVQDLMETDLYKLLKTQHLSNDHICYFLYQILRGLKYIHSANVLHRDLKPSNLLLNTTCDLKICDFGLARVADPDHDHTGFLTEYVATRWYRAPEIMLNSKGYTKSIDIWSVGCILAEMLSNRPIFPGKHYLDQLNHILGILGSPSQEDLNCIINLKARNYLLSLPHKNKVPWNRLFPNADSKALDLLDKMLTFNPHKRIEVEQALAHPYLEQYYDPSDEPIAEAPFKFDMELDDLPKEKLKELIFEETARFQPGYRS

Experiment [5] has as its target human MAP Kinase-Activated Protein Kinase 2 (MAPKAPK2), MAPKAPK2 (gene 9261) (UniProt P49137). The experiment can be described thus: NVS_ENZ_hMAPKAPK2: NovaScreen (NVS) Enzymatic Assay for human MAP Kinase-Activated Protein Kinase 2 (MAPKAPK2) (AID 2283178). The method, boiled down: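 Cell-free recombinant human MAPKAPK2 activity measured by fluorescence with electrophoretic mobility shift separation of substrate and product, 1 hr after dosing. Loss of signal versus DMSO; primary screen at 25 uM, concentration-response up to 50 uM.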

In experiment [6] the target is human Matrix Metalloproteinase-2 (MMP2), MMP2 (gene 4313) (UniProt P08253). The experiment can be described thus: NVS_ENZ_hMMP2: NovaScreen (NVS) Enzymatic Assay for human Matrix Metalloproteinase-2 (MMP2) (AID 2283184). The method, boiled down: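 Cell-free recombinant MMP2 activity with a fluorescent substrate, read 1 h after dosing. Primary screen in duplicate at 25 uM; actives then run in concentration series; loss of signal fitted versus DMSO.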
Chain of human Matrix Metalloproteinase-2 (MMP2), MMP2 (gene 4313) (P08253 whole entry, looked up): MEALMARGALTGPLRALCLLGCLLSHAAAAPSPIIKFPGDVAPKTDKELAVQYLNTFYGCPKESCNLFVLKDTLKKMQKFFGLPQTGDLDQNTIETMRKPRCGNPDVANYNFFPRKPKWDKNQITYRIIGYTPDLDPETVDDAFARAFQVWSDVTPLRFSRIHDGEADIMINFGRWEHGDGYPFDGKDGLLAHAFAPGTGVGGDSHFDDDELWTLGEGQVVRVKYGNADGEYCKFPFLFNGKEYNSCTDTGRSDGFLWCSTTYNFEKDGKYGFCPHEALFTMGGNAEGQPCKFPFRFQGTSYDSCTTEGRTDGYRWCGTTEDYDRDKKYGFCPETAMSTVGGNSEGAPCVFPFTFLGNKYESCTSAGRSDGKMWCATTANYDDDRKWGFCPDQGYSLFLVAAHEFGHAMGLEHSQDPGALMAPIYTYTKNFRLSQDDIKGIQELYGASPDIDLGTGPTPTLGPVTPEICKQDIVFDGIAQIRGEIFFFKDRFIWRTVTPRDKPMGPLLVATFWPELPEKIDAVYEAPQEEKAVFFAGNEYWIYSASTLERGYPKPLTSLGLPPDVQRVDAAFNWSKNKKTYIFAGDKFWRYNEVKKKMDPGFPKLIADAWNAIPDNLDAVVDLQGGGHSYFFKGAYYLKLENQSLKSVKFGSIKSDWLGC

For experiment [7], the target named is human NIMA (Never In Mitosis Gene A)-Related Kinase 2 (NEK2), NEK2 (gene 4751) (UniProt P51955). The experiment can be described thus: NVS_ENZ_hNEK2: NovaScreen (NVS) Enzymatic Assay for human NIMA (Never In Mitosis Gene A)-Related Kinase 2 (NEK2) (AID 2283188). The method, boiled down: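 Cell-free NEK2 enzyme activity after 1 h exposure, read by fluorescence with electrophoretic mobility shift separating substrate and product. Primary screen in duplicate at 25 uM; actives then run as concentration series. Loss of signal versus DMSO scored.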

The target of experiment [8] is human Ephrin type-A Receptor 1 (EphA1), EPHA1 (gene 2041) (UniProt P21709). In words: NVS_ENZ_hEphA1: NovaScreen (NVS) Enzymatic Assay for human Ephrin type-A Receptor 1 (EphA1) (AID 2283158).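 Further: activity is signal loss versus DMSO meaning EphA1 kinase inhibition.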 The method, boiled down: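 Cell-free enzymatic assay with recombinant EphA1 and fluorescent substrate; product separated by electrophoretic mobility shift, fluorescence intensity read 1 hour after dosing. Loss of signal versus DMSO baseline; primary duplicate screen at 25 uM, actives followed to 50 uM top concentration.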

Experiment [9] concerns the target Histone deacetylase 3 (Homo sapiens) (UniProt O15379). The experiment can be described thus: NVS_ENZ_hHDAC3: NovaScreen (NVS) Enzymatic Assay for human Histone Deacetylase 3 (HDAC3) (AID 2283163). The method, boiled down:
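Recombinant human HDAC3 with fluorescent substrate, 1 h after dosing; product separated from substrate by electrophoretic mobility shift and read by fluorescence. Primary screen at 25 uM in duplicate; actives (e.g. ≥30% inhibition) retested in concentration-response up to 50 uM.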

Experiment [10] concerns the target Glycogen synthase kinase-3 beta (Homo sapiens) (UniProt P49841). The experiment can be described thus: NVS_ENZ_hGSK3b: NovaScreen (NVS) Enzymatic Assay for human Glycogen Synthase Kinase-3 beta (GSK3b) (AID 2283165). Put shortly:
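Recombinant enzyme with specific fluorescent substrate, 1 h, product separated by electrophoretic mobility shift. Primary duplicate screen at 25 uM; actives (e.g. 30% inhibition) followed in singleton concentration-response to 50 uM. Signal loss fitted versus DMSO.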

In experiment [11] the target is Collagenase 3 (Homo sapiens) (UniProt P45452). The experiment can be described thus: NVS_ENZ_hMMP13: NovaScreen (NVS) Enzymatic Assay for human Matrix Metalloproteinase-13 (MMP13) (AID 2283182). Put shortly: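 Recombinant MMP13 cleaving fluorescent substrate, cell-free, measured 1 h after dosing. Primary duplicate screen at 25 uM; actives tested in concentration-response up to 50 uM; loss of signal relative to DMSO.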

The target of experiment [12] is human Matrix Metalloproteinase-9 (MMP9), MMP9 (gene 4318) (UniProt P14780). In words: NVS_ENZ_hMMP9: NovaScreen (NVS) Enzymatic Assay for human Matrix Metalloproteinase-9 (MMP9) (AID 2283190).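 Further: cell-free recombinant MMP9 protease activity read by fluorescent substrate signal; active means inhibition seen as loss of fluorescence signal versus DMSO.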 The method, boiled down:
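Extracted enzyme, fluorescent substrate, 1 h post-dose read. Single conc 25 uM in duplicate, then concentration series for actives. Activity = signal loss relative to DMSO negative control.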

The target in experiment [13] is human Esterase Plasma (ES), BCHE (gene 590) (UniProt P06276). The experiment can be described thus: NVS_ENZ_hES: NovaScreen (NVS) Enzymatic Assay for human Esterase Plasma (ES) (AID 2283157). The method, boiled down:
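Chemicals were added to plasma-extracted human enzyme in a cell-free format, and activity was read colorimetrically after 0.25 hour. Activity loss was referenced to DMSO; concentration-response top dose was 50 uM.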

Experiment [14] addresses human Fibroblast Growth Factor Receptor 1 (FGFR1), FGFR1 (gene 2260) (UniProt P11362). The experiment can be described thus: NVS_ENZ_hFGFR1: NovaScreen (NVS) Enzymatic Assay for human Fibroblast Growth Factor Receptor 1 (FGFR1) (AID 2283159). Put shortly:
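Cell-free recombinant kinase with fluorescent substrate, product separated by electrophoretic mobility shift; read 1 hour after dosing, loss of signal relative to DMSO. Initial screen in duplicate at 25 uM, actives followed in concentration series.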

The target in experiment [15] is Protein deacetylase HDAC6 (Homo sapiens) (UniProt Q9UBN7). In words: NVS_ENZ_hHDAC6: NovaScreen (NVS) Enzymatic Assay for human Histone Deacetylase 6 (HDAC6) (AID 2283164). Put shortly:
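Recombinant human HDAC6 with fluorescent substrate, 1 h; product separated from substrate by electrophoretic mobility shift. Primary screen in duplicate at 25 uM; actives retested singly in concentration-response up to 50 uM, fitted relative to DMSO.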

The target in experiment [16] is human c-Jun N-terminal Kinases (JNK2), MAPK9 (gene 5601) (UniProt P45984). In words: NVS_ENZ_hJNK2: NovaScreen (NVS) Enzymatic Assay for human c-Jun N-terminal Kinases (JNK2) (AID 2283171). The method, boiled down:
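Cell-free recombinant human JNK2 activity assay; fluorescent substrate and product separated by electrophoretic mobility shift, read 1 h after dosing. Primary duplicate screen at 25 uM; actives run in concentration-response up to 50 uM, relative to DMSO.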

Experiment [17] concerns the target human MET Proto-Oncogene, Receptor Tyrosine Kinase (MET), MET (gene 4233) (UniProt P08581). The experiment can be described thus: NVS_ENZ_hMet: NovaScreen (NVS) Enzymatic Assay for human MET Proto-Oncogene, Receptor Tyrosine Kinase (MET) (AID 2283180). Put shortly: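 Cell-free MET kinase assay using recombinant protein and fluorescent substrate, with mobility-shift separation; read 1 h after dosing. Primary duplicate at 25 uM; actives in singleton concentration-response to 50 uM maximum. Signal loss versus DMSO.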

Chain of human MAP Kinase-Activated Protein Kinase 2 (MAPKAPK2), MAPKAPK2 (gene 9261) (P49137 whole entry, looked up): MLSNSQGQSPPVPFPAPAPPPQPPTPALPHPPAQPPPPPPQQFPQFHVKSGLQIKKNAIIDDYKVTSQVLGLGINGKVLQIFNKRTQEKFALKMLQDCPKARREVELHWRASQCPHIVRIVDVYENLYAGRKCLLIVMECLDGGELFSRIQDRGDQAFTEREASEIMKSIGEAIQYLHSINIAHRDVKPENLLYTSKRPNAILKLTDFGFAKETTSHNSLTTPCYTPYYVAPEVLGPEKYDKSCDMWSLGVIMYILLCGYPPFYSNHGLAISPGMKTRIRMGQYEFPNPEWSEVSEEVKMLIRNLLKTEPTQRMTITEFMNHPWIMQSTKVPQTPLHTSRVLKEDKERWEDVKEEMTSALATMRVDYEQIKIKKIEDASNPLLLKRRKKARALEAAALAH
Chain of Mitogen-activated protein kinase 3 (Homo sapiens) (P27361 whole entry, looked up): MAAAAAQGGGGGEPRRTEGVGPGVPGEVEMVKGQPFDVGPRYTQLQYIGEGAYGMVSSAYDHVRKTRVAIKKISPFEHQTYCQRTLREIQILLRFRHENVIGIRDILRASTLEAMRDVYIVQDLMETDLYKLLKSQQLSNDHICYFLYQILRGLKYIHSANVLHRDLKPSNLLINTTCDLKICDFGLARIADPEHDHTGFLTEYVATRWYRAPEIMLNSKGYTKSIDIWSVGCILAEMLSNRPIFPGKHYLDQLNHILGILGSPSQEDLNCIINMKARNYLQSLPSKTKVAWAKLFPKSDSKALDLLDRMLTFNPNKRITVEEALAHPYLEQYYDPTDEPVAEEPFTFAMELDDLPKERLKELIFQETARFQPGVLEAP
Chain of Histone deacetylase 3 (Homo sapiens) (O15379 whole entry, looked up): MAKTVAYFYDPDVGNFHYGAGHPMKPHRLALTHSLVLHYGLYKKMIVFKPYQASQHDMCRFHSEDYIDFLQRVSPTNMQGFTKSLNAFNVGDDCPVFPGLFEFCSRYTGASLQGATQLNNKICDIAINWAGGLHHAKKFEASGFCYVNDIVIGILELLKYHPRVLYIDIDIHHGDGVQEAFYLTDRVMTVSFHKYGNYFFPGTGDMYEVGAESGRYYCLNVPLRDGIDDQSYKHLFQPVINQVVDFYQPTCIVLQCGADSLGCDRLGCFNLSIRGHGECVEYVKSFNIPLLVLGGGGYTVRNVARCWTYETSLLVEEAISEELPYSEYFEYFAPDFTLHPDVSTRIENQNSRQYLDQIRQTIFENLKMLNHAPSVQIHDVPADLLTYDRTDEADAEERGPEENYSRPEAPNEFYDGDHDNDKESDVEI
Chain of Glycogen synthase kinase-3 beta (Homo sapiens) (P49841 whole entry, looked up): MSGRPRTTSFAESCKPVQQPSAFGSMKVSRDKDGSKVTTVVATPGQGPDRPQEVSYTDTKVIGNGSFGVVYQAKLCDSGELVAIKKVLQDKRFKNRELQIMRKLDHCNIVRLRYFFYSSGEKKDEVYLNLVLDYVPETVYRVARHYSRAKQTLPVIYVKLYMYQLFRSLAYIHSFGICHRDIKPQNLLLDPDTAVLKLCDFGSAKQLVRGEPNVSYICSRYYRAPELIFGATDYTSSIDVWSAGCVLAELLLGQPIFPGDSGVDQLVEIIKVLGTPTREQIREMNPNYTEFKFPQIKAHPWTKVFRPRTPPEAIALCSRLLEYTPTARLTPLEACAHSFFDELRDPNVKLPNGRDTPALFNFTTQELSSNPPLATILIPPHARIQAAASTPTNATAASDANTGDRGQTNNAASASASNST
Chain of human Matrix Metalloproteinase-9 (MMP9), MMP9 (gene 4318) (P14780 whole entry, looked up): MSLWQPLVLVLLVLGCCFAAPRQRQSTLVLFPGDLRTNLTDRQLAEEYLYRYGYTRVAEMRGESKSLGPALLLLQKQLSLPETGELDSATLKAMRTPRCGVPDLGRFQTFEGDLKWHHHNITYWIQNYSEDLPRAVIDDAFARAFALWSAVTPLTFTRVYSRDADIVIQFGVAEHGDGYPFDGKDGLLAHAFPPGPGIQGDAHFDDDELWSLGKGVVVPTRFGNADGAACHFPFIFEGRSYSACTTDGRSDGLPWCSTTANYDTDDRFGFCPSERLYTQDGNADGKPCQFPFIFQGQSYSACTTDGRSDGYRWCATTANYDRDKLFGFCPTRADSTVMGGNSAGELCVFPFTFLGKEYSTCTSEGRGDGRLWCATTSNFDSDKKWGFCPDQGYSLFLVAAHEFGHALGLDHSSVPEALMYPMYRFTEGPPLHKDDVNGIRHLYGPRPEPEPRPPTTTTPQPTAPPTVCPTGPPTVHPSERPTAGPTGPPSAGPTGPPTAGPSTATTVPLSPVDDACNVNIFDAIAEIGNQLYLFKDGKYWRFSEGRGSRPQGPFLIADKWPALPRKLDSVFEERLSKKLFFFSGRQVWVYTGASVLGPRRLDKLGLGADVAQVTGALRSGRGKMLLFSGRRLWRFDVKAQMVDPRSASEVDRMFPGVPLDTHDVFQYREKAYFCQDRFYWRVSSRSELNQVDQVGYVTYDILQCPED
Chain of human c-Jun N-terminal Kinases (JNK2), MAPK9 (gene 5601) (P45984 whole entry, looked up): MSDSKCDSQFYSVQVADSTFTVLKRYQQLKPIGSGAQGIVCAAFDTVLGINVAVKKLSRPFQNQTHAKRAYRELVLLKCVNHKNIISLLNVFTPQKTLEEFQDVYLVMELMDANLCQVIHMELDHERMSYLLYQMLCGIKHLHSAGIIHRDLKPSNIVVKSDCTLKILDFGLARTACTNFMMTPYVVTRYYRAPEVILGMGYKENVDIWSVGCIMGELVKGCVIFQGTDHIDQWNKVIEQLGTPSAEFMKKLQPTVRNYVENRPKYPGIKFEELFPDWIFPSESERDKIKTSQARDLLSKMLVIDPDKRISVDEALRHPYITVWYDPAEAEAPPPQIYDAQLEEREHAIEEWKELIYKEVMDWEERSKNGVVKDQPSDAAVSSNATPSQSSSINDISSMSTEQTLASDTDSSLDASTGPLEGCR

Regarding `CCNP(=S)(OC)O/C(C)=C/C(=O)OC(C)C` (stereo not drawn), the result in [1] was inactive. For the same molecule, the AC50 (in general, the concentration giving half of the maximal activity seen) in experiment [2] is 19.5 µM (active).

Regarding `N#CN=C1SCCN1Cc1ccc(Cl)nc1`, the molecule was called inactive in [3].

Regarding `CCCC(=NOCC)C1=C(O)CC(CC(C)SCC)CC1=O` (stereo not drawn), the AC50 in [4] was 14.1 µM (active). For the same molecule, the molecule was called inactive in experiment [5].

Regarding `COC(=O)N(C(=O)N1CO[C@@]2(C(=O)OC)Cc3cc(Cl)ccc3C2=N1)c1ccc(OC(F)(F)F)cc1`, in experiment [6], the AC50 was 9.53 µM (active). Also, in experiment [7], the call was inactive.

As for `Clc1nc(Cl)nc(Nc2ccccc2Cl)n1`, the result in [8], in [9], in experiment [10], in [1], in experiment [5] and in experiment [11] was inactive. For the same molecule, the AC50 in experiment [3] is 7.57 µM (active).

For `CC(C)(C)C(=O)C(Oc1ccc(Cl)cc1)n1cncn1` (stereo not drawn), the result in experiment [1] was inactive.

`CC(C)C1(C)N=C(c2ncccc2C(=O)O)NC1=O` (stereo not drawn): the call in [4] was inactive.

Take `CC(C)Nc1nc(Cl)nc(NC(C)C)n1`: in experiment [2], the AC50 was 1 µM (active).

Take `CC1(C)C(C=C(Cl)Cl)C1C(=O)OC(C#N)c1cccc(Oc2ccccc2)c1` (stereo not drawn): the AC50 in experiment [11] is 11.8 µM (active); in [6], 4.96 µM (active); in experiment [12], 13.4 µM (active).

Regarding `CCCN(CC)CC1COC2(CCC(C(C)(C)C)CC2)O1` (stereo not drawn), in experiment [1], the call was inactive.

Consider `CCOP(=S)(OCC)Oc1nc(Cl)n(C(C)C)n1`, for which, in experiment [13], the AC50 was 4.75 µM (active).

Take `Cc1cnc(C2=NC(C)(C(C)C)C(=O)N2)c(C(=O)O)c1` (stereo not drawn): the call in [10] and in [5] was inactive.

Consider `Cc1c(COC(=O)[C@@H]2[C@H](/C=C(\Cl)C(F)(F)F)C2(C)C)cccc1-c1ccccc1`, for which, in experiment [11], the molecule was classed as inactive.

In the case of `O=C1C2CC=CCC2C(=O)N1SC(Cl)(Cl)Cl` (stereo not drawn), the result in experiment [14] and in [16] was inactive. For the same molecule, the AC50 in experiment [9] is 7.99 µM (active); in experiment [15], 16.7 µM (active).

Consider `N#Cc1c(Cl)cccc1Cl`, for which the result in experiment [1] was inactive.

As for `CN/C(=N\[N+](=O)[O-])NCc1cnc(Cl)s1`, the AC50 in [17] is 22.2 µM (active).

Take `CCOC(=O)C(C)OC(=O)c1cc(Oc2ccc(C(F)(F)F)cc2Cl)ccc1[N+](=O)[O-]` (stereo not drawn): the AC50 in [11] was 15.3 µM (active). Besides, the outcome in experiment [6] was inactive.

Values taken from PubChem BioAssay (EPA / NIEHS).
